Results as given in PubChem BioAssay (Tox21).
Several values for one entry are separate records, joined by “and”; a condition that tells them apart may be missing. Equal values may be shown once. Inconclusive results are not listed. Some compounds were tested as several samples or in several runs, with calls that do not always agree. Activity calls are given as the source filed them. Unless noted, the call rests on the fitted dose curve; in most records, active means well fitted curve in the direction sought with a large enough effect in the repeat runs; inconclusive means weak or mixed curves; inactive means no such curve, though single readings can be large; an effect the other way counts as inactive or inconclusive.

How the values were obtained:
[1] = A CellTox Green Cytotoxicity Assay to monitor cytotoxicity in HepG2 cells - 8 hour (AID 1224890); further: nearly all actives have a fitted effect of over 45% in size; further: potency means the concentration at half of the fitted maximal effect
Outline: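 HepG2 cells were seeded together with the CellTox Green dye at 600 cells/well, left 5 h at 37 C/5% CO2, then given compounds in DMSO. Fluorescence from dye bound to dead-cell DNA was read repeatedly over 40 h of treatment at 37 C.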

[2] = qHTS assay to identify small molecule antagonists of the estrogen receptor alpha (ER-alpha) signaling pathway using the BG1 cell line in the presence of 0.1 nM 17-beta-estradiol - cell viability counter screen (AID 1259241); further: nearly all actives have a fitted effect of over 40% in size
Outline: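 Viability in VM7Luc4E2 cells after 22 hr compound exposure under 0.1 nM 17beta-estradiol stimulation, by CellTiter-Fluor.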

[3] = qHTS assay to identify small molecule antagonists of the androgen receptor (AR) signaling pathway using the MDA cell line in the presence of 0.5 nM R1881 - cell viability counter screen (AID 1259242); further: nearly all actives have a fitted effect of over 45% in size; further: potency means the concentration at half of the fitted maximal effect
Outline: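 MDA-kb2 cells (human breast carcinoma, stably carrying MMTV-luciferase reporter) were exposed to compounds with 0.5 nM R1881 (final) for 16 hr at 37C, 0% CO2; viability then read as live-cell protease fluorescence (CellTiter-Fluor, 30 min) in the same wells.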

[4] = target: Estrogen receptor (Homo sapiens) (UniProt P03372); assay: qHTS assay to identify small molecule antagonists of the estrogen receptor alpha (ER-alpha) signaling pathway using the BG1 cell line in the presence of 0.1 nM 17-beta-estradiol (AID 1259244); further: nearly all actives have a fitted effect of over 50% in size; further: potency means the concentration at half of the fitted maximal effect
Sequence of Estrogen receptor (Homo sapiens) (P03372 whole entry, looked up): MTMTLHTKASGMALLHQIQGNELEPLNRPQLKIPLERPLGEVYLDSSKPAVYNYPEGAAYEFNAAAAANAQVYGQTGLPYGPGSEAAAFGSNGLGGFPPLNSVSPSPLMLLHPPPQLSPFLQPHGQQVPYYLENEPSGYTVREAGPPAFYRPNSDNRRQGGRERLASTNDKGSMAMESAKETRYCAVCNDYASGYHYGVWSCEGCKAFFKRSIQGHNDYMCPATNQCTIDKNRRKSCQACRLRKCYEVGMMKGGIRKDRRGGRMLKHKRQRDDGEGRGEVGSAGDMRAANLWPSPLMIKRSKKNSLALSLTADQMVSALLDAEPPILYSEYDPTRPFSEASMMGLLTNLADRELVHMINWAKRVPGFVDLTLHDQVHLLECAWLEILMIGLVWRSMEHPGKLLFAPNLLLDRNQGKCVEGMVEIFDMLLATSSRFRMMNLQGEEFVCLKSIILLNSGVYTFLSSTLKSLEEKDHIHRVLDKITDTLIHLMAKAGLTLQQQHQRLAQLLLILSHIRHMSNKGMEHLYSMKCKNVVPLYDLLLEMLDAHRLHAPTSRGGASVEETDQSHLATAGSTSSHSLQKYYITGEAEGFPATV
Outline: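 VM7Luc4E2 cells (endogenous full-length ER-alpha, stable 4xERE-luciferase) were grown 5 days in phenol red-free medium with charcoal-stripped FBS, then exposed 22 h at 37C to compounds plus 0.1 nM (final) 17beta-estradiol; ONE-Glo luminescence read-out.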

[5] = qHTS assay to identify small molecule HDAC inhibitors - cell viability counter screen (AID 1259365); further: series mostly up to about 92 µM; nearly all actives have a fitted effect of over 50% in size
Outline: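 Cytotoxicity was gauged in wild-type HCT-116 cells after a brief 2hr treatment with DMSO-dissolved compounds at 37C and 5% CO2, using CellTiter-Glo luminescence developed for 30min at room temperature.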

[6] = qHTS assay to identify small molecule agonists of the sonic hedgehog signaling (Shh) pathway - cell viability counter screen (AID 1259366); further: nearly all actives have a fitted effect of over 50% in size; further: potency means the concentration at half of the fitted maximal effect
Outline: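 Stable Gli1-Luc NIH/3T3 clone, 2,000 cells/well. Compound exposure 24hr at 37C. Read-out: CellTiter-Fluor fluorescence.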

[7] = qHTS assay to identify small molecule antagonists of the sonic hedgehog signaling (Shh) pathway - cell viability counter screen (AID 1259367); further: nearly all actives have a fitted effect of over 55% in size; further: potency means the concentration at half of the fitted maximal effect
Outline: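 NIH/3T3-derived Gli1-Luc reporter cells, 2,000/well, plated 4 hr before compound addition, then stimulated with conditioned medium for 24 hr at 37C. Viability measured in the same wells by CellTiter-Fluor fluorescence, reagent added at 23 hr for 1 hr.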

[8] = qHTS assay to identify small molecule agonists of the sonic hedgehog signaling (Shh) pathway (AID 1259368; calls by dose curve; further: nearly all actives have a fitted effect of over 15% in size; further: potency means the concentration at half of the fitted maximal effect)
Outline: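 NIH/3T3-derived 3T3Gli1-Luc cells carrying a stably integrated Gli1 response element–firefly luciferase reporter were plated, left 4 hr at 37 C, then given compounds in DMSO for 24 hr. Luminescence was read 30 min after adding luciferase reagent.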

[9] = qHTS assay to identify small molecule antagonists of the sonic hedgehog signaling (Shh) pathway (AID 1259369; calls by dose curve; further: nearly all actives have a fitted effect of over 45% in size; further: potency means the concentration at half of the fitted maximal effect)
Outline: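 NIH/3T3-derived 3T3Gli1-Luc cells with stably integrated Gli1-Luc reporter were preincubated 4hr at 37 C, then given compounds in DMSO plus Shh conditioned medium and incubated 24hr. Firefly luciferase luminescence read after 30min reagent at room temperature.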

[10] = target: Estrogen receptor beta (Homo sapiens) (UniProt Q92731); assay: qHTS assay to identify small molecule antagonists of the estrogen receptor beta (ER-beta) signaling pathway (AID 1259378; active means well fitted inhibition curve with a large enough effect in the signal ratio in the repeat runs, not every such curve was filed as active; the % refers to the signal ratio)
Sequence of Estrogen receptor beta (Homo sapiens) (Q92731 whole entry, looked up): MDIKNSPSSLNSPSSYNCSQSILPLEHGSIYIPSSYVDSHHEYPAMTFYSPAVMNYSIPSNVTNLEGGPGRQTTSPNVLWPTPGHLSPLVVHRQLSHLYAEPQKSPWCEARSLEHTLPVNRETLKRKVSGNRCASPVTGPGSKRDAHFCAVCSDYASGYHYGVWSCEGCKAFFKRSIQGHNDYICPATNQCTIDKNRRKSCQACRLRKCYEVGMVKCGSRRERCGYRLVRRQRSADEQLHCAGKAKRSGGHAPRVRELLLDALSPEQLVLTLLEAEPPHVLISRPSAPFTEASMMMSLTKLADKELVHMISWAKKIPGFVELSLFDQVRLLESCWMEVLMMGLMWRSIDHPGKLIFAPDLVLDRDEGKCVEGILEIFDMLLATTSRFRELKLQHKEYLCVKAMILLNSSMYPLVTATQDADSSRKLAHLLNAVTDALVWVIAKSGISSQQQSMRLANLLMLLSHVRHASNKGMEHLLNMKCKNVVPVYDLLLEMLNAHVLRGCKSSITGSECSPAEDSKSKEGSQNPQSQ
Outline: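 ER-beta-UAS-bla HEK293T cells in 2% charcoal-stripped FBS medium treated with compound plus 1nM final 17-beta-estradiol for 16 hr at 37C. Beta-lactamase reporter read by FRET substrate fluorescence after 2 hours at room temperature.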

[11] = qHTS assay to identify small molecule agonists of the androgen receptor (AR) signaling pathway in the presence of an antagonist - cell viability counter screen (AID 1259379); further: nearly all actives have a fitted effect of over 25% in size; further: potency means the concentration at half of the fitted maximal effect
Outline: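 MDA-kb2 human breast carcinoma cells (stable MMTV-luciferase, AR/GR responsive) were seeded 3,000 cells/well, pre-incubated 5 hr at 37C without CO2, then given 3.0uM nilutamide and compounds at 15 concentrations for 16 hr. Viability was read by CellTiter-Fluor fluorescence.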

[12] = qHTS assay to identify small molecule agonists of the estrogen receptor beta (ER-beta) signaling pathway - cell viability counter screen (AID 1259380); further: nearly all actives have a fitted effect of over 30% in size; further: potency means the concentration at half of the fitted maximal effect
Outline: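 ER-beta-UAS-bla HEK293T cells in medium with 2% charcoal-stripped FBS were preincubated 6 hr at 37C, dosed with compound in DMSO for 16 hr, then after the bla read, CellTiter-Glo was added for 30 min at room temperature; luminescence recorded.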

[13] = target: Estrogen receptor (Homo sapiens) (UniProt P03372); assay: qHTS assay to identify small molecule agonists of the estrogen receptor alpha (ER-alpha) signaling pathway in the presence of an antagonist (AID 1259383; calls by dose curve; further: nearly all actives have a fitted effect of over 15% in size; further: potency means the concentration at half of the fitted maximal effect; on activation: top concentration of the series differs between compounds)
Outline: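 VM7Luc4E2 cells (endogenous full-length ER-alpha, 4×ERE-luciferase) were precultured 5 days in phenol red-free medium with 10% charcoal-stripped FBS, given 10.0nM ICI-182,780 (final), then treated with compounds at 15 concentrations for 22hr at 37C; luminescence read with ONE-Glo.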

[14] = qHTS assay to identify small molecule agonists or antagonists of the thyroid stimulating hormone receptor (TSHR) signaling pathway - wild type cell line counter screen (AID 1259384; calls by dose curve)
Outline: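 Wild-type Hek293 cells, 800/well, 18 h at 37C, then compound with Ro20-1724 for 30 min RT. cAMP by HTRF (cAMP-d2/anti-cAMP cryptate), 1 h RT, fluorescence read. 15 concentrations, triplicates.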

[15] = target: Estrogen receptor beta (Homo sapiens) (UniProt Q92731); assay: qHTS assay to identify small molecule agonists of the estrogen receptor beta (ER-beta) signaling pathway (AID 1259377; active means well fitted activation curve with a large enough effect in the signal ratio in the repeat runs, not every such curve was filed as active; the % refers to the signal ratio)
Outline: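 Measured by fluorescence intensity from a B/G FRET beta-lactamase substrate (2 h, room temperature) in ER-beta-UAS-bla HEK293T cells treated with DMSO-dissolved compounds for 16 hr at 37C and 5% CO2.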

[16] = target: Androgen receptor (Homo sapiens) (UniProt P10275); assay: qHTS assay to identify small molecule antagonists of the androgen receptor (AR) signaling pathway using the MDA cell line in the presence of 0.5 nM R1881 (AID 1259243); further: nearly all actives have a fitted effect of over 50% in size
Sequence of Androgen receptor (Homo sapiens) (P10275 whole entry, looked up): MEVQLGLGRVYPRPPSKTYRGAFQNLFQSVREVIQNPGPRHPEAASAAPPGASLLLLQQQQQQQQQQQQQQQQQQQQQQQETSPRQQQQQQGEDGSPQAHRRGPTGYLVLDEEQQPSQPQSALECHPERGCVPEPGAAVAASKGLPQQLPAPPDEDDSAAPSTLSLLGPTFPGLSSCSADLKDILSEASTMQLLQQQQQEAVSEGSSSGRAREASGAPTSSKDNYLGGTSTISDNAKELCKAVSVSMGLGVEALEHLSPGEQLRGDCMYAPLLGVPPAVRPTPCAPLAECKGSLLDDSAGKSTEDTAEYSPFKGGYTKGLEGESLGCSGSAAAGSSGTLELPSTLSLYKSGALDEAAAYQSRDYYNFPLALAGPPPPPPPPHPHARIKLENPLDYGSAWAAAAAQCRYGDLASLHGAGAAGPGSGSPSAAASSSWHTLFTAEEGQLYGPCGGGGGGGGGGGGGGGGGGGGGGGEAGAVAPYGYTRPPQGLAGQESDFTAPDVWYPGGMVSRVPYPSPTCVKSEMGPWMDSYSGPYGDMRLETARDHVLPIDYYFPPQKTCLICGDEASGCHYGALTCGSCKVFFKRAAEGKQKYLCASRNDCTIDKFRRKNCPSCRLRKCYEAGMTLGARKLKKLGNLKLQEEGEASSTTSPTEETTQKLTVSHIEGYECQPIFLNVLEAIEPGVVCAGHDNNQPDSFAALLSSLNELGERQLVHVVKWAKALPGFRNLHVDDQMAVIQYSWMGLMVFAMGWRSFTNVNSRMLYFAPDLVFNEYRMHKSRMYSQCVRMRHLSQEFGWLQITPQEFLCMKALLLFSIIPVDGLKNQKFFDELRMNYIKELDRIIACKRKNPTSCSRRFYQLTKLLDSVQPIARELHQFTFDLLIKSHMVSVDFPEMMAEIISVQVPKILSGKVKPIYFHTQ
Outline: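 MDA-kb2 human breast carcinoma cells carrying an MMTV-luciferase reporter (AR- and GR-responsive) were plated, rested 5 hr at 37C, dosed with compounds, then stimulated with 0.5 nM R1881 (final) for 16 hr; luminescence was read after ONE-Glo.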

[17] = target: Androgen receptor (Homo sapiens) (UniProt P10275); assay: qHTS assay to identify small molecule agonists of the androgen receptor (AR) signaling pathway in the presence of an antagonist (AID 1259381; calls by dose curve; further: nearly all actives have a fitted effect of over 15% in size)
Outline: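 MDA-kb2 human breast carcinoma cells carrying an MMTV-luciferase reporter (AR- and GR-responsive) were treated with compounds at 15 concentrations plus 3.0uM final nilutamide for 16hr at 37C without CO2; luminescence was read after ONE-Glo addition.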

[18] = qHTS assay to identify small molecule HDAC inhibitors (AID 1259364); further: top concentration of the series differs between compounds; nearly all actives have a fitted effect of over 45% in size
Outline: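 Wild-type HCT-116 cells were plated overnight, exposed to compounds for 2 h at 37 °C, then given HDAC-Glo class I/II luminogenic reagent for 30 min at room temperature before luminescence was read.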

[19] = qHTS assay to identify small molecule antagonists of the estrogen receptor beta (ER-beta) signaling pathway - cell viability counter screen (AID 1259382); further: series mostly up to about 92 µM; nearly all actives have a fitted effect of over 55% in size
Outline: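 ER-beta-UAS-bla HEK293T cells (2,000/well, 2% charcoal-stripped FBS) were pre-incubated 6 hr at 37C, then given compound plus 1nM final 17-beta-estradiol for 16 hr. Viability was read in the same wells by CellTiter-Glo luminescence after 30 min at room temperature.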

[20] = qHTS assay to identify small molecule phospholipidosis (PLD) inducers (AID 1259344; active means well fitted curve in the direction sought with a large enough effect; an effect the other way counts as inactive or inconclusive)
Outline: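 HepG2 cells, 900/well, treated with compound plus LipidTOX Red for 24 h at 37 C; amiodarone positive and DMSO negative controls. Fixed with paraformaldehyde/Hoechst, then high-content imaging scored LipidTOX pit count and integrated intensity per well and per cell.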

Measured: Potency

Nc1ccc(-c2ccccc2)cc1
17.7 µM (active) and inactive: [9]
active: [13] 8.87 µM and 9.69 µM
19.9 µM (active) and inactive: [12]
not listed: [15] | [16] | [17] | [18] | [19] | [20]
inactive: all other assays above

Cc1ccc(N)c(N)c1
active: [8] 1.73 µM and 1.54 µM | [9] 24.4 µM
inactive: [1] | [2] | [3] | [5] | [6] | [15] | [11] | [12] | [14]

N#CC(Br)Br
not listed: [3] | [16] | [17] | [18] | [19] | [20]
inactive: all other assays above

Cc1cc(Cl)ccc1OCCCC(=O)O
not listed: [3] | [4] | [10] | [13] | [15] | [18] | [19] | [20]
inactive: all other assays above

CCCCCCCCCCCOC(=O)c1ccccc1C(=O)OCCCCCCCCCCC
not listed: [3] | [16] | [17] | [20]
inactive: all other assays above

Nc1ccc(Cl)c(Cl)c1
not listed: [3] | [4] | [13] | [16] | [17] | [18] | [20]
inactive: all other assays above

NCc1cccnc1
not listed: [3] | [10] | [15] | [16] | [17]
inactive: all other assays above

N[C@@H](Cc1ccc(N(CCCl)CCCl)cc1)C(=O)O
not listed: [3] | [4] | [7] | [13] | [16] | [17]
inactive: all other assays above

C=C(C)C(=O)OCC1CO1 (stereo not drawn)
not listed: [3] | [16] | [17] | [19] | [20]
inactive: all other assays above

CCCCCc1cc(O)cc(O)c1
inactive and 38.9 µM (active): [1]
inactive and 30.6 µM (active): [6]
inactive: [2] | [18] | [5] | [8] | [11] | [12] | [19] | [14]
active: [7] 30.6 µM | [9] 24.4 µM and 19.3 µM

CCC(C)c1cc([N+](=O)[O-])cc([N+](=O)[O-])c1O (stereo not drawn)
inactive and 24.3 µM (active): [7]
inactive and 15.4 µM (active): [3]
inactive and 43.3 µM (active): [6]
inactive and 17.2 µM (active): [4]
inactive and 21.7 µM (active): [11]
inactive and 12.2 µM (active): [9]
not listed: [2] | [15] | [16] | [17] | [20]
inactive: all other assays above

CCOc1cc(C=O)ccc1O
not listed: [3] | [4] | [10] | [13] | [15] | [16] | [17]
inactive: all other assays above

CNC(=O)N(C)c1nnc(C(C)(C)C)s1
not listed: [3] | [15] | [16] | [17] | [18] | [20]
inactive: all other assays above
